Measured values published in PubChem BioAssay AID463173 (ICCB-Longwood Screening Facility, Harvard Medical School, 2010).
The whole screen tested about 52,000 compounds, of which about 4,300 (8.3%) were called active. What follows is part of a selection rich in actives, with near analogues and random picks from the rest. Unmarked numbers belong to inactive results. No stated cut-off is given here; in the data, active means survival mostly below about 52% (no sharp cut-off); inactive means mostly above about 56%.

The compounds below were run on DeltatarO mutant (assay: S. aureus survival, RN4220 and DeltatarO strains – OD600, teichoic acid synthesis inhibitors, primary screen (AID 463173)). Details: S. aureus RN4220 wild type/DeltatarO growth, OD600, 18 h, stronger effect = lower value, screened at 18.75 µg/mL (by protocol).

| SMILES | survival |
| --- | --- |
| Cc1ccc(C(=O)Nc2cccc(C(=O)O)c2)cc1S(=O)(=O)N1CCCC1 | 81% |
| CCN(C(=O)CSc1nc(-c2ccccc2)no1)c1ccccc1 | 79% |
| Cc1ccc(CCNC(=O)c2oc(=O)c3ccccc3c2-c2ccc(C)cc2)cc1 | 28% (active) |
| Cc1ccc(NC(=O)CSc2nc(C3CCCC3)nc3c2c(=O)n(C)c(=O)n3C)c(C)c1 | 73% |
| O=C(O)CCN1C(=O)CSC1=O | 72% |
| Oc1ccccc1-c1nnc(SCc2ccccc2)o1 | 86% |
| O=C(Cn1c(=O)c2cccn2c2ccccc21)NCc1ccccc1F | 84% |
| CCOc1ccc(NC(=O)Cn2cc(C(=O)c3ccc(CC)cc3)c(=O)c3cc(OC)c(OC)cc32)cc1 | 98% |
| COc1cc(/C=C(\C#N)C(=O)Nc2ccc(C)cc2)ccc1OCc1cc(=O)n2nc(C)sc2n1 | 78% |
| CCc1ccc(CNC(=O)c2ccc3nc(SCc4ccc(F)cc4)n(C)c3c2)cc1 | 94% |
| CCCSc1ncc(Cl)c(C(=O)Nc2sc3c(c2C(=O)OC)CCCC3)n1 | 53% |
| CCc1ccccc1Nc1sc(C(=O)c2cccc(OC)c2)c(N)c1S(=O)(=O)c1ccccc1 | 72% |
| COc1cc2c(cc1NC(=O)COc1ccc(Br)cc1C)oc1ccccc12 | 119% |
| Clc1cccc(CNc2ncnc3c2nc2n3CCCC2)c1 | 88% |
| Cc1ccc(-n2c3nc(=O)n(C)c(=O)c-3cc3ccccc32)c(C)c1 | 99% |
| Cc1cc(Nc2cccc(O)c2)c2cccc(Br)c2n1 | 61% (active) |
| CCN1CCN(CCC(=O)Nc2ccc(OC)cc2)CC1 | 97% |
| COc1ccc(C(=O)NNc2ncnc3c2cnn3-c2ccc(C)c(Cl)c2)cc1 | 69% |
| O=C(NCCc1ccc(Cl)cc1)c1ccc2nc(CCc3ccccc3)oc2c1 | 75% |
| O=C(NCc1ccccc1Cl)c1cnc2sc(N3CCCCC3)nn2c1=O | 76% |
| CCOc1nc(NC(=O)NS(=O)(=O)Oc2ccccc2)nc(-c2ccccc2)n1 | 70% |
| CCOC(=O)Cn1c2[n+](c3ccccc31)CC(O)CS2 (centres undefined) | 72% |
| Cn1c(C(=O)Nc2ccc(OC(F)(F)F)cc2)cc2c(=O)n3ccccc3nc21 | 55% (active) |
| CCOc1ccc(NC(=O)c2cc(S(=O)(=O)N3CCCCCC3)cn2C)cc1 | 120% |

| SMILES | survival |
| --- | --- |
| CC1(C)CC(=O)C(C=NCCCN2CCCC2=O)=C(O)C1 | 94% |
| COc1cc(OC)cc(C(=O)Nc2cc3c(cc2N2CCCCC2)n(C)c(=O)n3C)c1 | 83% |
| Cc1ccc(N)cc1N(C)C | 78% |
| CCOc1ccc(CNC(=O)c2ccc(NC(=O)c3nsc4ccccc34)cc2)cc1 | 79% |
| Cc1ccc(C)c(NC(=O)CSc2nc(=O)n(CCN(C)C)c3c2CCC3)c1 | 79% |
| CCOC(=O)c1ccc(NC(=O)c2c(NCc3cccs3)sc3c2CCCC3)cc1 | 78% |
| Cc1ccc(NC(=O)C(=O)NCC(c2ccc3c(c2)OCO3)N2CCN(C)CC2)cc1C (centres undefined) | 68% |
| CCC(=O)N1CCc2cc(Br)cc(S(=O)(=O)NCCc3ccccc3)c21 | 43% (active) |
| Cc1cc(C)c(NC(=O)CSc2nc3ccncc3[nH]2)c(C)c1 | 119% |
| CCC(=O)C1=C(c2ccc(F)cc2)N(C(=O)CC)n2c(nnc2-c2ccc(OC)cc2)S1 | 66% |
| COc1cccc(CNC(=O)Cn2cc3c(n2)-c2c(oc(C(=O)N4CCCC4)c2C)CC3)c1 | 76% |
| O=C(Nc1ccccc1C(F)(F)F)N1CCOc2ccc(Cl)cc21 | 46% |
| Cc1cc(C)c2sc(NC(=O)c3ccc(S(=O)(=O)N4CCOCC4)cc3)nc2c1 | 101% |
| COc1ccc(CNC(=O)c2cc3c(=O)n(Cc4ccco4)ccc3nc2C)c(OC)c1 | 67% |
| CCN1c2ccccc2-c2nc(SCC(=O)Nc3ccc(C)c(Cl)c3)ncc2S1(=O)=O | 25% (active) |
| Brc1ccc(NCc2ccco2)cc1 | 96% |
| CCOc1ccccc1NC(=O)Nc1nnc(N(C)Cc2ccccc2)s1 | 53% (active) |
| COc1ccc(C(=O)N(Cc2ccco2)Cc2ccc(C)o2)cc1 | 71% |
| COc1ccc(NC(=O)C2CCCN(c3cnccn3)C2)c(OC)c1 (centres undefined) | 107% |
| COc1ccccc1NC(=O)Cn1nc(-c2ccc(C)cc2)c2c(c1=O)CCCC2 | 42% |
| COC(=O)c1ccc(NC(=O)CC2C(=O)N(c3ccccc3)C(=O)N2Cc2ccc(F)cc2)cc1 (centres undefined) | 55% |
| COc1ccccc1NC(=O)COc1ccc(-c2nn(C)c(=O)c3ccccc23)cc1 | 37% (active) |
| CCOc1cc(-c2nc(-c3ccc(-c4ccc(OC)cc4)nc3OC)no2)cc(OCC)c1OCC | 75% |
| CCOc1ccc(NC(=O)Cn2cc(C(=O)c3ccco3)c3ccccc32)cc1 | 63% |

| SMILES | survival |
| --- | --- |
| O=C(Nc1ccc(F)cc1)Nc1csc2c1CCCC2 | 4% (active) |
| COc1ccc(CCNC(=O)C(=O)NCC(c2ccco2)S(=O)(=O)c2ccc(C)cc2)cc1 (centres undefined) | 134% |
| CCc1nnc(NC(=O)c2nc(SCc3ccccc3C)ncc2Cl)s1 | 96% |
| CCc1cccc(NC(=O)Cn2c(=O)n(CCCCCC(=O)NCc3ccc(F)cc3)c(=O)c3sccc32)c1 | 63% |
| COc1ccccc1CNc1ccc(-c2nc(-c3ccccn3)no2)cc1[N+](=O)[O-] | 43% (active) |
| COc1ccc(-c2noc(CN(C(=O)Cc3ccc(C)cc3)C(C)C)n2)cc1 | 16% (active) |
| O=C(CSc1oc(-c2ccc(F)cc2)nc1S(=O)(=O)c1ccccc1)NC1CCCCC1 | 61% |
| COc1ccc(CCNc2ncnc3c2c(-c2ccccc2)cn3-c2ccc(Cl)cc2)cc1OC | 97% |
| CCCCNC(=O)CSc1c2c(nc3ccc(Cl)cc13)CCCC2 | 38% (active) |
| COc1cccc(C2C=C(c3ccc(C)c(C)c3)Nc3nnnn32)c1OC (centres undefined) | 72% |
| COc1ccccc1N(CC(=O)NCCSCc1ccccc1)S(C)(=O)=O | 70% |
| O=C(CSc1nnc(-c2cccs2)o1)Nc1cccc(C(F)(F)F)c1 | 47% (active) |
| CSCCC(NS(=O)(=O)c1cccs1)C(=O)Nc1ccc(C)c(Cl)c1 (centres undefined) | 74% |
| Cc1ccc(NC(=O)c2ccc(NC(=O)CCS(=O)(=O)c3cccs3)cc2)cc1F | 81% |
| COc1ccccc1CNC(=O)c1cccn1-c1nnc(N2CCCCC2)s1 | 37% (active) |
| O=C(Nc1nc2c(F)cc(F)cc2s1)c1ccc2c(c1)OCCO2 | 85% |
| O=C(Nc1ccc(F)cc1F)N1CCN(c2ccc(Cl)c(Cl)c2)CC1 | 48% (active) |
| O=C(O)CCc1nnc2cnc3ccccc3n12 | 171% |
| COc1ccc(Cl)cc1NC(=O)c1c(C(=O)Nc2cccc(C)c2C)sc2nc(C)cc(=O)n12 | 74% |
| CC(Sc1nc(-c2ccccc2)cc(C(F)(F)F)n1)C(=O)N1CCCC1 (centres undefined) | 101% |
| CCN1CCN(C(=O)c2cnn(-c3cccc(Cl)c3)c2C2CCN(C(=O)OC(C)(C)C)CC2)CC1 | 74% |
| CC1Cc2ccccc2N1C(=O)CSc1nnc(-c2ccccc2)o1 (centres undefined) | 69% |
| Cc1nc2c(C(=O)NC(C)c3ccccc3)cnn2c(C)c1Cc1ccccc1 (centres undefined) | 72% |
| CC(=O)Nc1c(C(=O)Nc2cccc(C)c2)nnn1-c1ccc(C)cc1 | 69% (active) |

| SMILES | survival |
| --- | --- |
| CCc1nnc(NC(=O)c2c(O)c3ccccc3[nH]c2=O)s1 | 84% |
| N/N=C1\C(=N/O)CCc2nonc21 | 95% |
| CN(C)C(=O)c1ccc(NC(=O)Cn2nc(-c3ccccc3)c3ccccc3c2=O)cc1 | 39% (active) |
| COc1ccccc1NC(=O)Cn1c(=O)n(CCc2ccccc2)c(=O)c2sc3ccccc3c21 | 74% |
| COc1ccc(CNc2nc(-c3ccc(OC)c(OC)c3)cc(C(F)(F)F)n2)cc1 | 11% (active) |
| Cc1ccc(S(=O)(=O)N2CCNCC2)cc1 | 87% |
| COc1ccc(N(C)C(=O)c2cc3c(s2)-c2ccccc2OC3)cc1 | -2% (active) |
| COc1ccccc1NC(=O)Cn1c(=O)n(Cc2ccco2)c(=O)c2oc3ccccc3c21 | 67% |
| CCOc1ccccc1NC(=O)Cn1nnc2sc(-c3ccccc3)cc2c1=O | 39% (active) |
| CCOC(=O)c1cccc(NC(=O)c2cnn(-c3ccccc3)c2-n2cccc2)c1 | 80% |
| COc1ccc(C(=O)NCCn2cc(SC(C)c3ccccc3)c3ccccc32)cc1OC (centres undefined) | 61% |
| Cc1ccc(C2=NNC(c3cccnc3)=Nc3ccc(F)cc32)o1 | 96% |
| Cc1cc(OC(=O)c2cccs2)cc(OC(=O)c2cccs2)c1 | 99% |
| COc1ccc(OCCSc2nc3ccccc3n2CC(=O)N2CCOCC2)cc1 | 51% |
| CCc1ccc(NC(=O)C2(c3cccs3)CCOCC2)cc1 | 73% |
| Cc1ccc(C)c(Cn2nnc(C(=O)NCc3ccc(Cl)cc3Cl)c2N)c1 | 62% |
| O=C(CCOc1ccccc1)N(Cc1cccnc1)c1nc2c(Cl)cccc2s1 | 80% |
| Cc1ccccc1-c1noc(-c2ccc(N3CCCC3)c([N+](=O)[O-])c2)n1 | 65% |
| COc1ccc(-c2cc(C(F)(F)F)n3nc(C(=O)Nc4cc(C)ccc4C)cc3n2)cc1 | 70% |
| COc1cc(CNc2ccc3[nH]c(=O)[nH]c3c2)cc(Br)c1OCc1ccc(F)cc1 | 99% |
| Cc1ccc(S(=O)(=O)Nc2cccc(-c3ccc(N4CCC(C)CC4)nn3)c2)s1 | -1% (active) |
| COc1ccc(-c2cc(C(N)=O)on2)c(OC)c1 | 99% |
